Conditions in all cases: mRNA level, 48 h; actives raise or lower the signal
Read-out in assay [1]: Cytochrome P450 (CYP24A1), CYP24A1 (gene 1591)
Put plainly: LTEA_HepaRG_CYP24A1: Life Technologies and Expression Analysis (LTEA) Assay for Cytochrome P450 (CYP24A1) using HepaRG (AID 2283478). In outline:
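mRNA of CYP24A1 quantified by TaqMan qRT-PCR (ACTB/GAPDH/POLR2A normalization) after 48 h chemical exposure of HepaRG cells, top concentration 100 uM, half-log steps, 0.5% DMSO vehicle, duplicates. Curves fitted bidirectionally against DMSO baseline.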

Read-out in assay [2]: Cytochrome P450 (CYP1A2), CYP1A2 (gene 1544)
The assay is described as follows: LTEA_HepaRG_CYP1A2: Life Technologies and Expression Analysis (LTEA) Assay for Cytochrome P450 (CYP1A2) using HepaRG (AID 2283479). In outline:
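CYP1A2 transcript measured by TaqMan qRT-PCR against three housekeeping genes after 48-hour chemical exposure of HepaRG cells. Eight-point half-log series topping at 100 uM in 0.5% DMSO, duplicates; gain or loss fitted relative to vehicle.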

Read-out in assay [3]: cysteine-aspartic acid protease (CASP8), CASP8 (gene 841)
Put plainly: LTEA_HepaRG_CASP8: Life Technologies and Expression Analysis (LTEA) Assay for cysteine-aspartic acid protease (CASP8) using HepaRG (AID 2283480). The method, boiled down: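 HepaRG, 48 h exposure, duplicate wells; 8 conc, half-log from 100 uM, 0.5% DMSO. Serum-free induction medium. CASP8 mRNA by TaqMan qRT-PCR, norm. ACTB/GAPDH/POLR2A; gain/loss fitted vs DMSO.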

Read-out in assay [4]: Cytochrome P450 (CYP2B6), CYP2B6 (gene 1555)
The assay is described as follows: LTEA_HepaRG_CYP2B6: Life Technologies and Expression Analysis (LTEA) Assay for Cytochrome P450 (CYP2B6) using HepaRG (AID 2283481). The method, boiled down: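 CYP2B6 transcript level quantified by qRT-PCR against three housekeeping genes, fitted bidirectionally relative to DMSO. HepaRG cultures received chemicals for 48 h, 8-point half-log series from 100 uM in 0.5% DMSO, duplicate wells, serum-free induction medium.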

Read-out in another assay: CYP2C8 (gene 1558)
The assay is described as follows: LTEA_HepaRG_CYP2C8: Life Technologies and Expression Analysis (LTEA) Assay for CYP2C8 using HepaRG (AID 2283483). In outline: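 CYP2C8 mRNA induction or loss, by qRT-PCR normalized to ACTB/GAPDH/POLR2A, is read in HepaRG cells after 48 h treatment. Concentrations run from 100 uM down in half-log dilutions, with 0.5% DMSO as vehicle and baseline.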

Read-out in the next assay: CYP2C9 (gene 1559)
Put plainly: LTEA_HepaRG_CYP2C9: Life Technologies and Expression Analysis (LTEA) Assay for CYP2C9 using HepaRG (AID 2283484). The method, boiled down:
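Cells plated 48 h, switched to serum-free induction medium, then treated in duplicate for 48 h at eight concentrations (max 100 uM, 0.5% DMSO). RNA then analysed by qRT-PCR for CYP2C9; curves fitted in both directions relative to DMSO.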

Read-out in another assay: CYP2E1 (gene 1571)
Put plainly: LTEA_HepaRG_CYP2E1: Life Technologies and Expression Analysis (LTEA) Assay for CYP2E1 using HepaRG (AID 2283485). The method, boiled down:
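HepaRG cells, plated 48 h, then exposed 48 h in serum-free induction medium to eight half-log concentrations from 100 uM in 0.5% DMSO, duplicate. CYP2E1 mRNA by qRT-PCR, normalized to ACTB/GAPDH/POLR2A; bidirectional fit versus DMSO.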

Read-out in another assay: CYP4A11 (gene 1579)
Put plainly: LTEA_HepaRG_CYP4A11: Life Technologies and Expression Analysis (LTEA) Assay for CYP4A11 using HepaRG (AID 2283486). The method, boiled down: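 Readout is CYP4A11 transcript level by qRT-PCR, normalized to three housekeeping genes and fitted bidirectionally against 0.5% DMSO. Human HepaRG cells were treated 48 h, in duplicate, with an 8-point half-log series topping at 100 uM.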

Read-out in assay [5]: Early growth response protein 1 (EGR1) transcription factor, EGR1 (gene 1958)
Put plainly: LTEA_HepaRG_EGR1: Life Technologies and Expression Analysis (LTEA) Assay for Early growth response protein 1 (EGR1) transcription factor using HepaRG (AID 2283490). The method, boiled down: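 Read-out is EGR1 mRNA level by qRT-PCR, normalized to three housekeeping genes and analysed for gain or loss of signal against 0.5% DMSO. Source cells: human HepaRG, treated 48 h at up to 100 uM in half-log dilutions.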

Read-out in assay [6]: Ezrin (EZR), EZR (gene 7430)
Put plainly: LTEA_HepaRG_EZR: Life Technologies and Expression Analysis (LTEA) Assay for Ezrin (EZR) using HepaRG (AID 2283491). The method, boiled down:
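EZR transcript levels came from Fluidigm qRT-PCR and were normalized to three housekeeping genes after 48 h chemical exposure of HepaRG cells. Dosing used an 8-point half-log series with a 100 uM top concentration in 0.5% DMSO, tested in duplicate; both directions were fitted versus vehicle.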

Read-out in assay [7]: Cytochrome P450 3A7 (Homo sapiens) (UniProt P24462)
The assay is described as follows: LTEA_HepaRG_CYP3A7: Life Technologies and Expression Analysis (LTEA) Assay for CYP3A7 using HepaRG (AID 2283492). The method, boiled down: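 CYP3A7 transcript measured by qRT-PCR (ACTB, GAPDH, POLR2A normalization) after 48 h chemical exposure of HepaRG cells in duplicate. Eight half-log concentrations, maximum 100 uM, 0.5% DMSO vehicle; bidirectional curve fitting against DMSO baseline.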

Read-out in another assay: CYP3A5 (gene 1577)
The assay is described as follows: LTEA_HepaRG_CYP3A5: Life Technologies and Expression Analysis (LTEA) Assay for CYP3A5 using HepaRG (AID 2283493). The method, boiled down:
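HepaRG cells, plated 48 h then in serum-free induction medium, dosed in duplicate for 48 h with eight half-log concentrations up to 100 uM in 0.5% DMSO. Gene mRNA by Fluidigm TaqMan qRT-PCR, normalized to ACTB, GAPDH, POLR2A.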

Read-out in assay [8]: Fatty Acid-Binding Protein 1 (FABP1), FABP1 (gene 2168)
Put plainly: LTEA_HepaRG_FABP1: Life Technologies and Expression Analysis (LTEA) Assay for Fatty Acid-Binding Protein 1 (FABP1) using HepaRG (AID 2283494). In outline:
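HepaRG, 48 h post-plating switched to serum-free induction medium, then dosed 48 h (duplicate, 8 pts, ≤100 uM, 0.5% DMSO). RNA → Fluidigm TaqMan qRT-PCR, FABP1 normed to ACTB/GAPDH/POLR2A. Bidirectional curve fit vs DMSO.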

Read-out in assay [9]: Cytochrome P450 7A1 (Homo sapiens) (UniProt P22680)
Put plainly: LTEA_HepaRG_CYP7A1: Life Technologies and Expression Analysis (LTEA) Assay for Cytochrome P450 7A1 (CYP7A1) using HepaRG (AID 2283496). The method, boiled down:
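HepaRG cells plated 48 h, then switched to serum-free induction medium and exposed in duplicate for 48 h to 8-point half-log series from 100 uM in 0.5% DMSO. CYP7A1 mRNA by qRT-PCR (TaqMan), normalized to ACTB/GAPDH/POLR2A; bidirectional fit versus DMSO.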

Read-out in assay [10]: Glutathione S-Transferase (GSTA2), GSTA2 (gene 2939)
The assay is described as follows: LTEA_HepaRG_GSTA2: Life Technologies and Expression Analysis (LTEA) Assay for Glutathione S-Transferase (GSTA2) using HepaRG (AID 2283497). In outline: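 HepaRG, 48 h dosing, 8-pt half-log CRC from 100 uM, 0.5% DMSO vehicle, n=2; RNA → Fluidigm TaqMan qRT-PCR; GSTA2 vs ACTB/GAPDH/POLR2A; gain/loss fit vs DMSO.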

Read-out in assay [11]: Cytochrome P450 2C19 (Homo sapiens) (UniProt P33261)
Put plainly: LTEA_HepaRG_CYP2C19: Life Technologies and Expression Analysis (LTEA) Assay for CYP2C19 using HepaRG (AID 2283482). The method, boiled down: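 CYP2C19 transcript levels by qRT-PCR, normalized to three housekeeping genes, in HepaRG cells after 48 h chemical exposure. Eight-point half-log series topping at 100 uM, 0.5% DMSO vehicle. Increases and decreases both fitted against DMSO.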

Read-out in assay [12]: Pro-epidermal growth factor (Homo sapiens) (UniProt P01133)
Put plainly: LTEA_HepaRG_EGF: Life Technologies and Expression Analysis (LTEA) Assay for Epidermal growth factor (EGF) using HepaRG (AID 2283489). The method, boiled down:
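EGF transcript measured by Fluidigm TaqMan qRT-PCR with three housekeeping genes for normalization, 48 h after dosing HepaRG cultures in duplicate (top 100 uM, half-log steps, 0.5% DMSO vehicle). Gain or loss relative to DMSO fitted.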

Read-out in assay [13]: Cytochrome P450 4A22 (Homo sapiens) (UniProt Q5TCH4)
Put plainly: LTEA_HepaRG_CYP4A22: Life Technologies and Expression Analysis (LTEA) Assay for Cytochrome P450 4A22 (CYP4A22) using HepaRG (AID 2283495). The method, boiled down: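 Gene expression measured by qRT-PCR against three housekeeping genes (ACTB, GAPDH, POLR2A), with gain or loss fitted relative to 0.5% DMSO vehicle. HepaRG cultures received 48 h chemical treatment, top concentration 100 uM, half-log steps, duplicate wells.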

The structures appear in SMILES notation. Calls of active or inactive are those of the source. The calls were made as follows: active = hit-call score of the fitted dose curve at least 0.9, where 1 is the maximum; inactive = score below 0.9.

Sequence of Cytochrome P450 3A7 (Homo sapiens) (P24462 whole entry, looked up): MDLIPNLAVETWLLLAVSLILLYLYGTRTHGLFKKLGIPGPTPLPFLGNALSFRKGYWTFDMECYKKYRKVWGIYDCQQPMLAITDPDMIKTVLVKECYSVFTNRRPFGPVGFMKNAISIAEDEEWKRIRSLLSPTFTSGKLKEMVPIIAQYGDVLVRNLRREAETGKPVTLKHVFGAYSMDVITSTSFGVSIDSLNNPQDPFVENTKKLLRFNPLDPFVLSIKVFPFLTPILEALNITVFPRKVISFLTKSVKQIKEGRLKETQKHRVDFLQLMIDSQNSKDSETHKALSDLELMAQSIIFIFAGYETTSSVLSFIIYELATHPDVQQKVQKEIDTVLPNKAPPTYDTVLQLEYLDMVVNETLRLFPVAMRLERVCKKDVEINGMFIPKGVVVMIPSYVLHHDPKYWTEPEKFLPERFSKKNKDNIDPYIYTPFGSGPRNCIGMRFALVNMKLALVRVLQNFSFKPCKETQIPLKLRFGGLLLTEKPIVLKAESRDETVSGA
Sequence of Cytochrome P450 2C19 (Homo sapiens) (P33261 whole entry, looked up): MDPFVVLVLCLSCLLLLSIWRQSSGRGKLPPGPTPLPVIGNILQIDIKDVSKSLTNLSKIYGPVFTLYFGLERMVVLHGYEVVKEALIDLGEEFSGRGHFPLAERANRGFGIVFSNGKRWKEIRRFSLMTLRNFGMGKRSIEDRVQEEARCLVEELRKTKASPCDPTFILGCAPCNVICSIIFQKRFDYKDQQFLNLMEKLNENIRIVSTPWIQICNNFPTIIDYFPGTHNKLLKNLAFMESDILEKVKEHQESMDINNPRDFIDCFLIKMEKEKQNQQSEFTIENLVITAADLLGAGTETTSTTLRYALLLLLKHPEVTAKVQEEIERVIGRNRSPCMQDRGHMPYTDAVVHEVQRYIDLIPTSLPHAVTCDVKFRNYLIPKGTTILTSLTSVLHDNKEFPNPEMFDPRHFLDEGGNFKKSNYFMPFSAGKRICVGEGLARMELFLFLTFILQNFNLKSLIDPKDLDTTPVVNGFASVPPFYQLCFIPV

One may read the AC50 as the midpoint of the concentration-response curve, whichever way the signal moves. Consider `C[C@]12C=CC(=O)C=C1CC[C@H]1[C@@H]3C[C@@H](O)[C@](O)(C(=O)CO)[C@@]3(C)C[C@H](O)[C@@]12F`, for which the outcome (in assay [1]; in assay [3]; in assay [4]; with CYP2C8 (gene 1558); with CYP2C9 (gene 1559); with CYP2E1 (gene 1571)) was inactive. Besides, the call (with CYP4A11 (gene 1579); in [5]; in assay [6]; in assay [7]; in the assay with CYP3A5 (gene 1577); in assay [8]) was inactive. The outcome in [9] and in assay [10] was inactive. Further, the AC50 in [2] was 50 µM (active).

Consider `C=CCc1cc(S(=O)(=O)c2ccc(O)c(CC=C)c2)ccc1O`, for which the result in assay [1], in [3], in assay [12], in [5] and in assay [6] was inactive. Besides, the AC50 was 8.77 µM (active) in [2]; 80.6 µM (active) in [4]; 95.4 µM (active) in assay [11]; 97.2 µM (active) with CYP2C8 (gene 1558); 93 µM (active) in the assay with CYP2C9 (gene 1559); 86.3 µM (active) in the assay with CYP2E1 (gene 1571). Besides, the AC50 is 94.4 µM (active) with CYP4A11 (gene 1579); 76.8 µM (active) in assay [7]; 9.92 µM (active) with CYP3A5 (gene 1577); 86.8 µM (active) in [8]; 83.1 µM (active) in assay [9]; 93.1 µM (active) in assay [10].

Consider `c1ccc2c(c1)-c1cccc3c1c-2cc1ccccc13`, for which the result in [1], in assay [4] and in assay [12] was inactive. The AC50 in [2] is 1.13 µM (active); in [11] it was 17.2 µM (active); with CYP2C8 (gene 1558), 17.3 µM (active); with CYP2C9 (gene 1559), 18.1 µM (active); with CYP2E1 (gene 1571), 14.7 µM (active); in the assay with CYP4A11 (gene 1579), 26.1 µM (active). The AC50 in assay [5] was 0.404 µM (active); in assay [7] it was 13 µM (active); with CYP3A5 (gene 1577), 5.37 µM (active); in assay [8] it was 19.1 µM (active); in assay [13], 29.1 µM (active); in assay [9], 15.6 µM (active). In addition, in assay [10], the AC50 was 17.9 µM (active).

The values are drawn from PubChem BioAssay (EPA / NIEHS).
